Screening results (PubChem BioAssay)
V-ATPase pH: regulators of yeast V-ATPase proton pumping, primary screen, pHLuorin cytosolic pH fluorescence; S. cerevisiae; response, % at 10 µM; hit rate 0.37% among 350,000; in the data active means response mostly above about 7.3%, no sharp cut-off; inactive means mostly below about 5.4%; further: actives read high
Rce1 inhib: yeast Rce1p protease inhibitors, primary screen, biochemical, fluorescence, cell-free homogeneous; CAAX prenyl protease 2 (Saccharomyces cerevisiae (strain ATCC 204508 / S288c)), Q03530; yeast membranes, quenched prenylated peptide cleavage fluorescence; calls only; hit rate 0.27% among 290,000;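 active means fall in fluorescence gain of 50% or more versus controls, with final raw signal at or below 3038400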;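 further: plate controls were neutral control wells for no effect and wells lacking membranes for full effect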
Target sequence (Q03530 whole entry, looked up): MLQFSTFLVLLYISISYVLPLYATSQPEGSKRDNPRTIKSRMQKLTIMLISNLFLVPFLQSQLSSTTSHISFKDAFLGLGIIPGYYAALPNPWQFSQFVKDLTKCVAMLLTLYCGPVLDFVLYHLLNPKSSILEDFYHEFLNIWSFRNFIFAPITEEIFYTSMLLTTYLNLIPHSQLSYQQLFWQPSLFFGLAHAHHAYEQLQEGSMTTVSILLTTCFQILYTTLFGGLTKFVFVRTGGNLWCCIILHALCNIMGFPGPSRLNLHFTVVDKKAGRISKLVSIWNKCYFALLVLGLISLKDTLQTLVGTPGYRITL
NPR1 activator: GC-A stimulated cGMP production enhancers – HEK293 GC-A cells, cGMP TR-FRET, EC30 ANP, primary screen | Atrial natriuretic peptide receptor 1 (Homo sapiens), P16066 | 0% at EC30 ANP, 100% saturating ANP | activation, % at 10 µM | hit rate 0.14% among 370,000; in the data active means activation above about 40%
Efflux pump mplx: inhibitors of Candida efflux pumps in yeast, primary screen, S. cerevisiae, Nile Red, multiplex; hit rate 0.44% among 330,000; S. cerevisiae Candida pump triplex; inhibition, % at 10 µM; AID 485275, 2010;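 active means plate passing quality check with inhibition over a set limit, or well fluorescence over plate mean plus 4 SD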;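 further: Nile Red retained in pooled yeast measured as flow cytometry median fluorescence; 0% = buffer negative control and 100% = Enniatin B positive control; higher means more Nile Red kept so more efflux inhibition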
NSD2 inh: NSD2 histone methyltransferase inhibitors, primary screen, biochemical, AlphaScreen, single concentration, set 2; Histone-lysine N-methyltransferase NSD2 (Homo sapiens), O96028; hit rate 0.54% among 310,000; inhibition, % at 12.5 µM; NSD2 peptide methylation, 120 min; in the data active means inhibition above about 50%
GC-B act: human GC-B receptor activators, primary screen, HEK293 GC-B cells, cGMP TR-FRET, EC30 CNP. activation, % at 10 µM. Atrial natriuretic peptide receptor 2 (Homo sapiens), P20594. hit rate 0.11% among 370,000. 0% at EC30 CNP, 100% saturating CNP;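 active means activation at 10 µM reaching about 35% in either raw or pattern-adjusted values, limit read from the data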
Alpha artifact: AlphaScreen signal interference with preloaded methylated product, dose response, artefact control for NSD2 inhibitor project, biochemical, cherry-picked samples; AlphaScreen artifact counterscreen, preloaded methylated H4 peptide; AC35, µM (highest dose often 10 µM), inactives show at the highest dose activity change, negative = signal loss; shares compounds with NSD2 inh; hit rate 9.4% among 1,500; AID 1053174, 2014; call rule not given here
Numbers without * were called inactive; i = inactive; nt = no result given. Shown are actives, neighbours in structure and some others; about 1.6% of the full set was active somewhere.

SMILES	V-ATPase pH	Rce1 inhib	NPR1 activator	Efflux pump mplx	NSD2 inh	GC-B act	Alpha artifact
CC1CN(Cc2cc(=O)n3ccsc3n2)CC(C)O1 (stereo not given)	-3.2	i	7.4	-0.1	62.3*	-1.9	1.1%
CN(C)c1cc(N/N=C/c2ccc(Cl)cc2)nc(N(C)C)n1	-0.5	nt	5.0	nt	99.6*	-2.1	-4.4%
O=C(O)c1ccc2c(c1)C(=O)N(c1cccc(C(=O)/C=C/c3ccccc3)c1)C2=O	-2.7	i	-4.5	0.0	88.9*	3.8	-2.5%
CCNC(=S)NNC(=O)CSc1nc2ccccc2c(=O)n1-c1ccc(Cl)cc1	nt	nt	-2.7	nt	-9.8	4.8	nt
O=C(O)COc1ccc(/C=C/C(=O)c2ccc3ccccc3c2)cc1	-2.7	i	nt	0.0	87.6*	nt	-4.7%
CCc1nn(CCCC(=O)N(C)Cc2ccccc2)c(=O)c2cc3occc3n12	-2.4	i	0.9	-0.1	2.5	-4.0	nt
Cc1nc(NC(=O)CSc2nnc3ncccn23)sc1C	nt	nt	nt	nt	1.5	nt	nt
Cc1ccc(C(=O)NC(=S)NNC(=O)c2ccccc2O)cc1	1.4	i	-2.1	0.2	50.2*	5.5	-7.2%
CCCOc1ccc(-c2nc(SCc3ccccc3)[nH]c(=O)c2C#N)cc1OC	6.1	i	-7.9	0.1	66.1*	1.1	0.2%
CCOC(=O)N1CCN(C(=O)C[C@H]2C[C@@]3(C(=O)OC)C(=C[C@H](C(C)C)O[C@@H]3C3CC3)N(CCc3ccc(OC)c(OC)c3)C2=O)CC1	nt	nt	0.7	nt	nt	4.4	nt
CN1[C@H](Cc2ccccc2)COc2cccc(N3CCCC3)c2S1(=O)=O	nt	nt	8.0	nt	nt	0.7	nt
Cc1[nH][nH]c(=O)c1C(c1ccc(-c2ccc(F)cc2)o1)c1c(C)[nH][nH]c1=O	0.7	i	6.1	0.2	156.4*	-0.8	0.2%
CC[C@H](CCCc1ccc(OC)cc1)CCC(=O)N1CCOCC1	nt	nt	-6.3	nt	nt	-2.5	nt
CCOC(=O)N1CCN(C(=O)CSc2ccc(C(F)(F)F)cc2[N+](=O)[O-])CC1	2.5	i	4.5	-0.2	4.0	1.1	nt
COc1ccc(-c2ncncc2-c2ccccc2)c(O)c1	3.8	i	-4.0	-0.1	67.7*	-3.4	-2.3%
C#CCNC(=O)C[C@H]1C[C@@]2(C(=O)OC)C(=C[C@H](C3CCCC3)O[C@@H]2C)N(Cc2ccc(Cl)cc2Cl)C1=O	nt	nt	-29.1	nt	nt	-13.7	nt
CC(C)N1CCN(Cc2ccc(-c3ccccc3)cc2)CC1CCO (stereo not given)	-1.7	i	6.2	0.1	1.9	7.8	nt
O=C(Nc1cc(F)ccc1F)N1CCN(c2ccnc3cc(Cl)ccc23)CC1	0.3	i	2.1	0.0	60.8*	-2.5	-0.5%
O=C(CSCC(=O)N1CCN(c2ccccc2)CC1)Nc1nc(-c2ccc(Cl)s2)cs1	-2.1	i	10.2	-0.2	nt	-6.0	nt
COc1ccc(-c2ccc(C(c3c(C)[nH][nH]c3=O)c3c(C)[nH][nH]c3=O)o2)c([N+](=O)[O-])c1	-3.1	nt	0.8	nt	123.8*	-1.9	-2.6%
NS(=O)(=O)c1ccc(N=Nc2ccc(=O)[nH]c2O)cc1	-1.5	i	-0.8	0.8	109.6*	-0.9	-6.2%
CCN(C(=O)/C=C/c1ccc2c(c1)OCO2)c1ccccc1	3.5	i	-4.9	-0.1	61.7*	-0.5	3.3%
O=C(CCC(=O)c1ccc(F)cc1)NN1C(=O)NC2(CCCCC2)C1=O	0.8	i	1.5	0.0	-0.2	-3.6	nt
CN1C(=O)c2cc(NC(=O)Nc3ccccc3)ccc2OC[C@H]2O[C@@H](CC(=O)NC3CCC3)CC[C@@H]21	nt	nt	2.9	nt	nt	-4.2	nt
CCN(CC)CCCNc1cc(C)c(C#N)c2nc3ccccc3n12	-0.3	nt	0.2	nt	121.8*	2.5	-4.6%
SMILES	V-ATPase pH	Rce1 inhib	NPR1 activator	Efflux pump mplx	NSD2 inh	GC-B act	Alpha artifact
O=C(Nc1ccc(S(=O)(=O)NCc2ccccc2)cc1)c1ccc(Br)o1	-0.3	i	-4.6	-0.2	1.1	-4.3	nt
COc1cccc(CN2CCC(Oc3ccc(C(=O)N4CCCCC4)cc3)CC2)c1O	-4.4	i	1.8	-0.3	57.6*	-4.5	-3.7%
COC(=O)C[C@H]1CC[C@H]2[C@H](COc3ccc(NC(=O)C4CCOCC4)cc3C(=O)N2C)O1	nt	nt	3.2	nt	nt	6.5	nt
Nc1cc(=O)[nH]c(SCC(=O)Nc2ccc(Cl)c(Cl)c2)n1	2.4	i	7.3	0.0	115.5*	-2.6	-0.4%
COc1ccc(CN2C[C@]3(C=C(C)Cn4c(=O)n(-c5ccccc5)c(=O)n43)N(C(=O)OCc3ccccc3)C2=NC(=O)c2ccccc2)c(OC)c1	nt	nt	-2.5	nt	nt	3.6	nt
Cc1cccc(C)c1NC(=O)CNC(=O)Cc1c[nH]c2ccccc12	-0.4	i	0.8	0.0	0.3	2.5	nt
CCc1nnc(NC(=O)c2ccc(COc3ccccc3)o2)s1	0.1	i	2.4	0.0	95.7*	-0.9	0.6%
Nc1ccc2nn(-c3cc([N+](=O)[O-])ccc3O)nc2c1	1.0	i	-6.3	0.0	78.5*	-5.7	-0.5%
Cn1c(CSCc2ccccc2)nnc1SCC(=O)Nc1nccs1	1.8	i	1.1	-0.1	120.1*	-0.9	-1.1%
CCOc1ccc(-n2c(SCC(=O)Nc3ccccc3-c3ccccc3)nnc2-c2ccncc2)cc1	nt	nt	-9.3	nt	3.2	-0.8	nt
O=C(OCc1cn(Cc2c(F)cccc2F)nn1)N1CCOCC1	nt	nt	0.0	nt	nt	-2.5	nt
CC(COc1ccc(C(F)(F)F)cc1)CN1CCC(C(O)(c2ccccc2)c2ccccc2)CC1 (stereo not given)	nt	nt	-11.2	nt	nt	-1.7	nt
Brc1ccccc1-c1nnc2sc(-c3ccc4c(c3)OCCO4)nn12	3.6	i	-3.8	0.0	10.9	-0.5	nt
CCn1c(C)cc(=S)c2ccccc21	3.7	i	1.7	0.0	104.4*	1.3	-18.4%
CCn1c(SCC(=O)N2CCCCC2)nc2c1c(=O)n(C)c(=O)n2C	0.3	i	2.0	0.0	69.4*	0.0	-0.8%
Nc1ccc(-n2cnc3cc([N+](=O)[O-])ccc32)cc1	1.1	i	-0.9	0.1	-0.9	2.7	nt
COc1ccc(-c2nnc(SCC(=O)c3ccc(O)cc3O)o2)cc1	-7.2	i	3.2	-0.3	81.5*	-3.1	-3.2%
O=C(Nc1cc(Cl)ccc1-n1cncn1)c1cccs1	3.1	i	2.0	-0.1	67.6*	0.1	-1.4%
